# From ChEMBL document CHEMBL3988442, “University of Dundee, Small-Polar-MMV Screening Library” (2021)
# Legend:
# [1] = target: T1, Aspartate--tRNA(Asp/Asn) ligase (Mycobacterium tuberculosis (strain ATCC 25618 / H37Rv)) (UniProt P9WFW3); assay: Assay for Asp RNA synthetase-1 from Mycobacterium tuberculosis; format: functional; set-up: scale not given: direction of the effect not stated beside the values; settings: 30 µM; note: in the data most compounds retested in dose-response had high values
# T1 sequence (whole entry): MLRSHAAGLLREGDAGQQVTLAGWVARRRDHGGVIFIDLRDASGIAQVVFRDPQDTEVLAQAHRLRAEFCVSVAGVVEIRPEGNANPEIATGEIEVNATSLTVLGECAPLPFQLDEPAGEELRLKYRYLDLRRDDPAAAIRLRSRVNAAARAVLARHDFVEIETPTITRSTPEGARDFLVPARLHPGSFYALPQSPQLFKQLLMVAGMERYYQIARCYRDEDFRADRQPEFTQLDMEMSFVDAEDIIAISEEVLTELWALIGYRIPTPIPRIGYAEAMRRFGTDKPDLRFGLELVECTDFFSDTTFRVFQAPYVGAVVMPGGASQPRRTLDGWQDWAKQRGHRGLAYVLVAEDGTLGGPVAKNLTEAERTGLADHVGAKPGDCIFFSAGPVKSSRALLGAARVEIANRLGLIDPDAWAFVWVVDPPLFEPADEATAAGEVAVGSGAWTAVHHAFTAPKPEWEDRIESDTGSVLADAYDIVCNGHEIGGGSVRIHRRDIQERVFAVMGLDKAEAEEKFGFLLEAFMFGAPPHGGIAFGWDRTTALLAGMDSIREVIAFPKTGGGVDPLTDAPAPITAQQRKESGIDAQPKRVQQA
# [2] = target: Shiga toxin 2 (Escherichia coli O157:H7) (UniProt P09385+P09386); assay: E. coli 0.157:H7 Shiga Toxin SOP - stx2 screening assay; format: functional; set-up: scale not given: direction of the effect not stated beside the values; settings: 30 µM
Structure (SMILES),Percent Effect [1],Percent Effect [2]
Cc1ccc(C(=O)N2CCCC3(CCCC(=O)N3C)C2)cc1F (centres undefined),3.71%,-5.85%
COC(=O)C1CCN(c2cncc(-n3nc(C)cc3C)n2)CC1,8.26%,-51.5%
COC(=O)c1cccc(NC(=O)CN2CCN(S(C)(=O)=O)CC2)c1,1.93%,10.4%
CCSc1cc(C(=O)NCc2ccccc2O)ccn1,2.33%,11.7%
O=C(NC[C@]12COC[C@H]1CN(C1CCOCC1)C2)c1ccco1,1.57%,-3.12%
c1cc(CN2CCCC(c3noc(C4CC4)n3)C2)no1 (centres undefined),-0.285%,4.12%
CCCn1nc2c(cc1=O)CN(CCCN1CCCC1=O)CC2,10.1%,12.4%
N#Cc1ccc(N2CCCN(C(=O)CC3CCCO3)CC2)cc1 (centres undefined),4.84%,11.8%
CCc1c(C)nn(CCNC(=O)C2CCCN(C(=O)N(C)C)C2)c1C (centres undefined),-4.11%,20%
CC(C)c1nc(C2CCCN2CC(=O)N2CCNC2=O)no1 (centres undefined),1.61%,-10.5%
O=C(CCNC(=O)c1ccccc1N1CCOCC1)NC1CCCC1,-1.94%,-19.9%
Cc1nnc2n1CCN(C(=O)c1cn(-c3ccccc3Cl)nn1)C2,-0.98%,-42.4%
CCc1ccccc1CN1CC[C@@H](NC(=O)c2cccnc2)[C@H](O)C1,-4.34%,-1.07%
O=S(=O)(Cc1ccccc1)NCC1CCN(c2cnccn2)CC1,2.52%,11.3%
CN(C)C(=O)N1CCc2c(CNc3ncccn3)cncc2C1,0.757%,-10.5%
Cc1nc(C)n(CC2CCCN(CCc3ccncc3)C2)n1 (centres undefined),0.891%,-14.2%
O=C(N1CCCO1)[C@@]12CCO[C@@H]1CCN(Cc1ccccc1)C2,-1.34%,-5.88%
